Screening results from PubChem BioAssay.
SMARCA2 act – increases SMARCA2 function in MMTV reporter cells; activation, % at 9.1 µM; actives 1% (n = 370,000); MG213 cells, MMTV-luciferase reporter, dexamethasone, overnight; in the data active = activation above about 7.8%
DAX1 inh-1 – inhibitors of DAX1 repression of SF-1 activated StAR promoter; HEK293T StAR-luciferase reporter, SF-1/DAX-1 repression relief; AID 652010; inhibition, % at 6.8 µM; actives 1.1% (n = 370,000);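 active = inhibition above the mean over all tested compounds plus 3 SD, cut at about 3.6% in these data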;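 also: higher inhibition means more luminescence from relief of DAX-1 repression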
ssDAF12 agonist – activates DAF-12 receptor from parasite S. stercoralis; HEK293 ssDAF-12/GRIP1 lit1-tk-luc reporter, luminescence; % of 3 µM dafachronic acid response; activation, % at 6.8 µM; actives 1% (n = 370,000); AID 652126;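 active = activation above the mean over all tested compounds plus 3 SD, cut at about 0.9% in these data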
hgDAF12 agonist – agonists of H. glycines DAF-12 nuclear receptor | HEK293 GAL4-hgDAF12 UAS-luciferase reporter, agonist luminescence; normalized to butyrate control | activation, % at 6.8 µM | actives 1.8% (n = 370,000) | AID 687014;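 active = activation above a cutoff set at the mean of all screened compounds plus 3 SD, cut at about 10% in these data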
DAX1 inh-2 – inhibits human nuclear receptor DAX1. HEK293 Gal4-DAX1 luciferase reporter, luminescence. P51843. AID 504766. actives 0.99% (n = 340,000). inhibition, % at 6.75 µM;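 active = inhibition above the mean over all tested compounds plus 3 SD, cut at about 4.2% in these data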;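 also: inhibition shows as a rise in luminescence from relieved DAX1 repression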
Target sequence (P51843 207-470 limits assumed): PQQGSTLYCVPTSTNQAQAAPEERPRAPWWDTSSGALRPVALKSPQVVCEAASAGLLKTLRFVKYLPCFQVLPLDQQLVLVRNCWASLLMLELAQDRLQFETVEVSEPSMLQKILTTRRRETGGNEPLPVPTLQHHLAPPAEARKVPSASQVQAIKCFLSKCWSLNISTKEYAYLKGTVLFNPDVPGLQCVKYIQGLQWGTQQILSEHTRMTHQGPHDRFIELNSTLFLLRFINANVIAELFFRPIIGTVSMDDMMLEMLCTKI
hcDAF-12 act – H. contortus DAF-12 activation, primary screen; actives 1.4% (n = 370,000); HEK293 hcDAF-12 lit1-tk-luc reporter, luminescence; 0% DMSO, 100% Δ7-dafachronic acid; activation, % at 6.8 µM;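 active = activation above the mean of all tested compounds plus 3 SD, cut at about 5.5% in these data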
hgDAF12 conf – confirmation of H. glycines DAF-12 agonists; shares compounds with hgDAF12 agonist; HEK293 GAL4-hgDAF12 luciferase reporter, agonist mode; percent of butyrate response; activation, % at 6.8 µM; actives 80% (n = 3,300); AID 743050;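 active = mean activation over triplicate wells above the hit cutoff derived from the earlier primary screen, cut at about 11% in these data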
LXR ag 2 – LXR-beta agonism as DAF-12 counter-screen | 3,300 tested, under 10 active | activation, % at 6.8 µM | AID 743051 | shares compounds with hgDAF12 agonist | HEK293 Gal4-LXR luciferase reporter, 24 h;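 active = mean activation of the triplicate above a set limit carried over from the primary screen, none filed active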
A number is an active result; 0 = inactive; - = no result shown. Hits are enriched below; roughly 4.8% of the tested compounds scored in any of these assays.

SMILES	SMARCA2 act	DAX1 inh-1	ssDAF12 agonist	hgDAF12 agonist	DAX1 inh-2	hcDAF-12 act	hgDAF12 conf	LXR ag 2
Clc1cccc(CNc2ccn3nc(-c4ccccc4)cc3n2)c1	0	0	0	0	-	0	-	-
COc1ccc(NC(=O)Nc2ccc(F)c(Cl)c2)cc1	0	0	0	17.1	0	0	0	0
C=CCN1C(=S)CC(c2ccccc2)=Nc2ccccc21	0	0	0	14	0	0	0	0
O=C(O)c1cc2c(o1)CCC/C2=N\O	0	0	0	0	0	0	-	-
O=C(COc1cc(Cl)c(Cl)cc1Cl)Nc1cccc(O)c1	0	0	0	17	0	0	18	0
COc1cc2ccccc2nn1	0	0	0	0	0	0	-	-
CCOc1ccc(NC(c2ccccn2)c2oc(CO)cc(=O)c2O)cc1 (stereo not given)	0	0	1.4	14	0	0	13	0
C/C(=N/NC(=O)c1cc(C(C)C)[nH]n1)c1cccs1	0	0	0	14	0	6.1	16	0
COc1ccc(C(C)NC(=O)c2ccc(Br)cc2)cc1OC (stereo not given)	0	0	0	0	0	0	-	-
NC(=S)N1OC[C@@H]2COc3ccc4ccccc4c3[C@@H]21	0	0	0	21	0	0	0	0
COc1ccc2oc(C(=O)OCC(=O)NCCN3C(=O)CSC3=O)c(C)c2c1	0	0	0	0	0	0	-	-
Cc1ccc(Cl)c(OCC(=O)Nc2ccc3c(c2)OCCO3)c1	0	0	0	14	0	0	15	0
Cc1nnc(SCC(=O)c2c(N)n(Cc3ccccc3)c(=O)n(C)c2=O)n1C	0	0	0	0	0	0	-	-
Cc1ccc(C)c(NC(=O)c2nc(Cl)ccc2Cl)c1	0	0	0	14	0	0	0	0
O=C(CCc1[nH]c2ccccc2c1Sc1ccccc1)NCCO	0	0	0	0	0	0	-	-
CC1=Nc2ccccc2N=C(NC(=O)c2ccccc2)C1c1ccccc1 (stereo not given)	0	0	0	19	0	0	0	0
O=C(c1ccc(F)cc1)C1CCN(Cc2ccccc2F)CC1	0	0	0	0	0	0	-	-
CC(C)=CC(=O)Nc1ccc(Br)cc1	0	0	0	16	0	0	15	0
C/C(CC(=O)NC1CCCCC1)=N\NC(=O)c1ccccn1	0	0	0	20	0	0	0	0
C/C(=N/OCO/N=C(\C)c1ccccc1)c1ccccc1	0	0	0	0	0	0	-	-
COc1ncccc1-c1nnn(-c2ccc(C)cc2)n1	0	0	0	17	0	0	17	0
CC/C(=N\NC(=O)c1csc(C)c1C)c1cccs1	0	0	0	0	0	0	-	-
CC(CNC(=O)COC(=O)c1cccs1)c1ccccc1 (stereo not given)	0	0	0	0	0	0	-	-
C/C(=C\c1ccccc1)C(=O)Nc1nccs1	0	0	0	16	0	0	12	0
Cc1ccc(NC(=O)c2ccc3nsnc3c2)c(Cl)c1	0	0	1.1	14	0	5.8	15	0
SMILES	SMARCA2 act	DAX1 inh-1	ssDAF12 agonist	hgDAF12 agonist	DAX1 inh-2	hcDAF-12 act	hgDAF12 conf	LXR ag 2
COc1ccc(OC)c(C2=NS(=O)(=O)N(C)C(C(=O)Nc3ccc(C(C)=O)cc3)=C2)c1	0	0	0	0	0	0	-	-
CC1CCN(c2ccc(-c3cccs3)nn2)CC1	0	0	0	0	0	0	-	-
Cc1ccc(OCc2ccc(Br)cc2)c([N+](=O)[O-])n1	0	4.0	0	18	-	0	14	0
C=C(C)CN1C(=O)C(=O)N(CC(=C)C)C1=O	0	0	0	0	-	0	-	-
Nc1cc(Cl)ccc1Oc1ccc2ccccc2c1	0	0	0	22	0	0	0	0
O=C(Nc1ccc(-c2cn3ccsc3n2)cc1)C1CCCC1	0	0	0	16	0	0	18	0
Cc1cccc(NC(=S)NNC(=O)c2sccc2C)c1	0	0	0	13	0	0	0	0
CC(NC(=O)NC(=O)c1ccc(Cl)cc1)c1ccccc1 (stereo not given)	0	0	0	0	0	0	-	-
Cc1cccc(C)c1OCc1cc(C(=O)N2CC3C[C@@H]4CC2C[C@H](C3)C4)no1	0	0	0	0	0	0	-	-
Cc1ccc(NC(=O)c2ccccc2F)nc1	0	0	0	14	0	0	14	0
CCOc1cc(C2NN=C(c3ccc(C)cc3)S2)ccc1O (stereo not given)	0	0	0	14	0	0	16	0
C/C(=N\NC(=O)c1ccccc1C)c1cccc([N+](=O)[O-])c1	0	0	0	0	0	0	-	-
CCc1ccc(NC(=O)Nc2cccc(OC)c2)cc1	0	0	0	18.3	0	0	15.4	0
CC(CNC(=O)Cn1ccc(NC(=O)OCc2ccccc2)nc1=O)c1ccccc1 (stereo not given)	0	0	0	0	0	0	-	-
Cc1ccc2nc(-c3ccc(Cl)cc3)c(Cc3cccc(Cl)c3)n2c1	0	3.9	0	13	-	0	0	0
O=C(C1CC(c2ccccc2O)=NO1)N1CCCC1 (stereo not given)	0	0	0	14.0	0	0	0	0
CC(=O)Nc1cc(F)c2c(c1F)Cc1cc(F)ccc1-2	0	0	0	16	0	0	12	0
O=C(Oc1ccc2ccc(O)cc2c1)c1ccccc1Cl	0	0	0	13.9	0	0	0	0
CCC(C)c1ccccc1OCCCN(C)Cc1ccccc1 (stereo not given)	0	0	0	0	0	0	-	-
O=C(NCc1ccc(Cl)cc1)Nc1ccc(F)cc1	0	0	0	0	0	0	-	-
Brc1ccccc1C1CC(c2ccccc2)=Nc2ccccc2N1 (stereo not given)	0	0	0	14	0	0	0	0
N#Cc1nc(-c2ccccc2F)oc1NCCN1CCOCC1	0	0	0	0	0	0	-	-
COc1cccc(C(=O)NNC(=O)Cc2ccc(Cl)cc2)c1	0	0	0	0	0	0	-	-
CC(=O)C1=C(O)C(=O)N(CCc2c[nH]c3ccccc23)C1c1ccccc1 (stereo not given)	0	0	0	0	0	0	-	-
COc1cccc(NC(=O)Nc2nc3ncccn3c2-c2ccc(C)cc2)c1	0	0	0	14	-	0	0	0
Cc1ccc(NC(=O)c2cc(F)c(F)cc2Cl)nc1	0	0	0	17	0	0	11	0
COc1ccccc1COc1cccn2c(N(C)C(=O)CCC3CCCC3)c(C)nc12	0	0	0	0	-	0	-	-
O=C(COc1ccccc1Br)Nc1ccc2c(c1)OCCCO2	0	0	0	15	0	0	14	0
